# Inconclusive results are not listed. Where a call stands in place of a potency, no number is given. The source made the active and inactive calls. Calls follow the shape of the dose curve; as a rule, active = well fitted inhibition curve with a large enough effect; inconclusive = small, poorly fitted or top-dose-only effect; inactive = flat fitted curve, though single readings scatter.
# Tests used:
# Assay in all cases: qHTS profiling for inhibitors of Plasmodium falciparum proliferation (AID 504749); also: nearly all actives have a fitted effect of over 60% in size
# Conditions in all cases: P. falciparum in erythrocytes, SYBR Green DNA, 72 h; series mostly up to 12.8 µM
# 3D7 = tested on: 3D7
# Outline: (§1)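 P. falciparum-infected erythrocytes (0.3% parasitemia, 2.5% hematocrit) incubated with compound 72 h at 37 C, 5% CO2. Parasite DNA detected by SYBR Green after lysis, overnight at room temperature; normalised to 0.29 uM artemisinin and DMSO.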
# AS120 = tested on: AS120
# Outline: as §1
# ATS189 = tested on: ATS189
# Outline: as §1
# ATS95 = tested on: ATS95
# Outline: as §1
# CP191 = tested on: CP191
# Outline: as §1
# CP192 = tested on: CP192
# Outline: as §1
# CP238 = tested on: CP238
# Outline: as §1
# CP247 = tested on: CP247
# Outline: as §1
# CP256 = tested on: CP256
# Outline: as §1
# CP262 = tested on: CP262
# Outline: as §1
# DIV30 = tested on: DIV30
# Outline: as §1
# Dd2 = tested on: Dd2
# Outline: as §1
# N140 = tested on: N140
# Outline: as §1
# P93_24 = tested on: P93_24
# Outline: as §1
# PAD = tested on: PAD
# Outline: as §1
# PC15 = tested on: PC15
# Outline: as §1
# PC49 = tested on: PC49
# Outline: as §1
# TAB109 = tested on: TAB109
# Outline: as §1
# TAB113 = tested on: TAB113
# Outline: as §1
# TAB165 = tested on: TAB165
# Outline: as §1
# Potency is read from the fitted curve at half-maximal effect.
Compound,Potency (3D7),Potency (AS120),Potency (ATS189),Potency (ATS95),Potency (CP191),Potency (CP192),Potency (CP238),Potency (CP247),Potency (CP256),Potency (CP262),Potency (DIV30),Potency (Dd2),Potency (N140),Potency (P93_24),Potency (PAD),Potency (PC15),Potency (PC49),Potency (TAB109),Potency (TAB113),Potency (TAB165)
CC(=O)O[C@]1(C(C)=O)CC[C@@H]2[C@@H]3C=C(C)C4=CC(=O)CC[C@@]4(C)[C@H]3CC[C@]21C,inactive,inactive,inactive,inactive,inactive,inactive,inactive,inactive,inactive,inactive,inactive,inactive,inactive,inactive,inactive,inactive,inactive,inactive,inactive,inactive
CO[C@H]1[C@@H](OC(N)=O)[C@H](O)[C@@H](Oc2ccc3c(O)c(NC(=O)c4ccc(O)c(CC=C(C)C)c4)c(=O)oc3c2C)OC1(C)C,inactive,inactive,inactive,inactive,inactive,inactive,inactive,inactive,inactive,inactive,inactive,inactive,inactive,inactive,inactive,inactive,inactive,inactive,inactive,inactive
CC(C)(C)NC[C@H](O)COc1cccc2c1CCC(=O)N2,inactive,inactive,inactive,inactive,inactive,inactive,inactive,inactive,inactive,inactive,inactive,inactive,inactive,inactive,inactive,inactive,inactive,inactive,inactive,inactive
CCOC(=O)[C@H](CCc1ccccc1)N[C@@H](C)C(=O)N1[C@H](C(=O)O)C[C@H]2CCC[C@@H]21,inactive,inactive,inactive,inactive,inactive,inactive,inactive,inactive,inactive,inactive,,inactive,inactive,inactive,inactive,inactive,inactive,inactive,inactive,inactive
C=CCN1C(=CCO)[C@H]2C[C@H]3[C@@H]1CC[C@@]31c3ccccc3N3C=C4[C@@H]5N(/C=C/2[C@H]31)c1ccccc1[C@]51CC[C@H]2[C@H]1C[C@@H]4/C(=C/CO)N2CC=C,inactive,inactive,inactive,inactive,inactive,inactive,inactive,inactive,inactive,inactive,inactive,inactive,inactive,inactive,inactive,inactive,inactive,inactive,inactive,inactive
C[C@@]12CC[C@H]3[C@@H](CCC4=CC(=O)CC[C@]43C)[C@H]1CC[C@H]2C(=O)CO,inactive,,inactive,inactive,inactive,inactive,inactive,,inactive,inactive,inactive,inactive,inactive,inactive,,inactive,inactive,inactive,,
COc1cc2nc(N3CCN(C(=O)[C@@H]4CCCO4)CC3)nc(N)c2cc1OC,inactive,inactive,inactive,inactive,inactive,inactive,inactive,inactive,inactive,inactive,inactive,inactive,inactive,inactive,inactive,inactive,inactive,inactive,inactive,inactive
NC(=O)N[C@H]1NC(=O)NC1=O,,inactive,inactive,inactive,inactive,inactive,inactive,inactive,inactive,inactive,inactive,inactive,inactive,inactive,inactive,inactive,inactive,inactive,inactive,inactive
NS(=O)(=O)c1cc2c(cc1Cl)N[C@@H](CC1CCCC1)NS2(=O)=O,inactive,inactive,inactive,inactive,inactive,inactive,inactive,inactive,inactive,inactive,inactive,inactive,inactive,inactive,inactive,inactive,,inactive,inactive,inactive
COc1cc(N)c(Cl)cc1C(=O)N[C@H]1CCN(CCCOc2ccc(F)cc2)C[C@H]1OC,,,,,2000 nM (active),inactive,,,2820 nM (active),3610 nM (active),,3550 nM (active),,,,inactive,inactive,,,3550 nM (active)
C=CCOc1ccccc1OC[C@H](O)CNC(C)C,inactive,inactive,inactive,inactive,inactive,inactive,inactive,inactive,,inactive,inactive,,inactive,inactive,inactive,inactive,inactive,inactive,inactive,
COC(=O)C1=C(C)NC(C)=C(C(=O)OC(C)C)[C@H]1c1cccc2nonc12,,,,,,inactive,inactive,,inactive,,inactive,inactive,3160 nM (active),inactive,inactive,inactive,inactive,,,
CC(=O)OCC(=O)[C@@]1(O)CC[C@@H]2[C@H]3CCC4=CC(=O)C=C[C@]4(C)[C@]3(F)[C@@H](O)C[C@@]21C,inactive,inactive,inactive,inactive,inactive,inactive,inactive,inactive,inactive,inactive,inactive,inactive,inactive,inactive,inactive,inactive,inactive,inactive,inactive,inactive
CC[N+](CC)(CC)CC[C@](O)(c1ccccc1)C1CCCCC1,inactive,inactive,inactive,inactive,inactive,inactive,inactive,inactive,inactive,inactive,inactive,inactive,inactive,inactive,inactive,inactive,inactive,inactive,inactive,inactive
O=C1O[C@H](CN2CCOCC2)CN1/N=C\c1ccc([N+](=O)[O-])o1,,,inactive,inactive,inactive,inactive,inactive,inactive,inactive,inactive,inactive,,,,,inactive,,,,
O=C(Nc1ccccc1)OC[C@H](CN1CCCCC1)OC(=O)Nc1ccccc1,inactive,inactive,inactive,inactive,inactive,inactive,inactive,inactive,inactive,inactive,inactive,inactive,inactive,inactive,inactive,inactive,inactive,inactive,inactive,inactive
CS(=O)(=O)c1ccc([C@H](O)[C@H](CO)NC(=O)C(Cl)Cl)cc1,inactive,inactive,inactive,inactive,inactive,inactive,inactive,inactive,,,inactive,,inactive,,inactive,inactive,inactive,,inactive,
CC(=O)[C@@]1(O)CC[C@H]2[C@H]3C[C@@H](C)C4=CC(=O)C=C[C@]4(C)[C@@]3(F)[C@@H](O)C[C@]21C,inactive,inactive,inactive,inactive,inactive,inactive,inactive,,inactive,inactive,inactive,inactive,inactive,inactive,inactive,inactive,inactive,inactive,inactive,inactive
CN1C(=O)C[C@H](c2ccccc2)C1=O,inactive,,inactive,7.1 nM (active),inactive,inactive,inactive,inactive,inactive,inactive,inactive,inactive,inactive,inactive,inactive,inactive,inactive,5 nM (active),,inactive
CC1(C)O[C@@H]2C[C@H]3[C@H]4C[C@H](F)C5=CC(=O)CC[C@]5(C)[C@@H]4[C@H](O)C[C@]3(C)[C@]2(C(=O)CO)O1,inactive,inactive,inactive,inactive,inactive,,inactive,inactive,inactive,inactive,inactive,inactive,inactive,inactive,inactive,inactive,inactive,inactive,inactive,inactive
O=C(NC[C@@H](O)CO)c1c(I)c(C(=O)NC[C@@H](O)CO)c(I)c(N(CCO)C(=O)CO)c1I,inactive,inactive,inactive,inactive,inactive,inactive,inactive,inactive,inactive,inactive,inactive,inactive,inactive,inactive,inactive,inactive,inactive,inactive,inactive,inactive
CC(=O)[C@@H]1CC[C@@H]2[C@@H]3C[C@H](C)C4=CC(=O)CC[C@@]4(C)[C@H]3[C@H](O)C[C@]21C,inactive,inactive,inactive,inactive,inactive,inactive,inactive,inactive,inactive,inactive,inactive,inactive,inactive,inactive,inactive,inactive,inactive,inactive,inactive,inactive
C[C@H](Oc1ccccc1)C(=O)N[C@@H]1C(=O)N2[C@@H]1SC(C)(C)[C@@H]2C(=O)O,inactive,inactive,inactive,inactive,inactive,inactive,inactive,inactive,inactive,inactive,inactive,inactive,inactive,inactive,inactive,inactive,inactive,inactive,inactive,inactive
